Experimental data: PubChem BioAssay (NCATS)
Records with an inconclusive call do not appear. The source made the active and inactive calls. Unless noted, calls follow the shape of the dose curve; as a rule, active = well fitted curve in the direction sought with a large enough effect; inconclusive = small, poorly fitted or top-dose-only effect, or another doubt; inactive = no such curve, though single readings can be large; an effect the other way counts as inactive or inconclusive.

Tests used:
[1] = qHTS for Inhibitors of Plasmodium falciparum (DD2) proliferation (AID 504314);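 also: parasite DNA measured by SYBR Green fluorescence after red cell lysis; plate controls were DMSO vehicle for no effect and artemisinin wells for full effect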
How it was run: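 Erythrocytes infected with P. falciparum (0.3% parasitemia, 2.5% hematocrit final) were incubated with compounds for 72 h at 37C, 5% CO2. Parasite DNA was detected by SYBR Green I fluorescence after saponin/Triton lysis, normalized to artemisinin (0.29 uM) and DMSO controls.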

[2] = qHTS for Inhibitors of Plasmodium falciparum (GB4) proliferation (AID 504315);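 also: 0% = DMSO vehicle and -100% = 0.29 µM artemisinin control; nearly all actives have a fitted effect of over 50% in size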
How it was run: (§1)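 Erythrocytes infected with P. falciparum line (0.3% parasitemia, 2.5% hematocrit final) incubated with compounds 72 h at 37 °C, 5% CO2; SYBR Green lysis buffer added, fluorescence read next day. Normalized to 0.29 uM artemisinin and DMSO.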

[3] = qHTS for Inhibitors of Plasmodium falciparum (7G8) proliferation (AID 504316);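 also: series mostly up to about 6.7 µM; 0% = DMSO vehicle and -100% = 0.29 µM artemisinin full kill; nearly all actives have a fitted effect of over 65% in size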
How it was run: as §1

[4] = qHTS for Inhibitors of Plasmodium falciparum (HB3) proliferation (AID 504318);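 also: 0% = DMSO vehicle and -100% = artemisinin control; nearly all actives have a fitted effect of over 60% in size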
How it was run: as §1

[5] = qHTS for Inhibitors of Plasmodium falciparum (CP250) proliferation (AID 504320);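 also: plate controls were DMSO vehicle for no effect and 0.29 µM artemisinin control for full effect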
How it was run: as §1

[6] = molecular target: Atrial natriuretic peptide receptor 1 (Homo sapiens) (UniProt P16066); assay: Natriuretic polypeptide receptor (hNpr1) antagonism - Pilot CMLD screen (AID 1347052; calls by dose curve;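 also: HEK293 cells with hNpr1 stimulated by hNppA peptide at 0.1 nM; cGMP level read as GloSensor luciferase luminescence after agonist stimulation; series mostly up to about 9.2 µM; % is scaled to controls: 0 for no effect and ±100 for the full control effect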)
Atrial natriuretic peptide receptor 1 (Homo sapiens), sequence (P16066 whole entry, looked up): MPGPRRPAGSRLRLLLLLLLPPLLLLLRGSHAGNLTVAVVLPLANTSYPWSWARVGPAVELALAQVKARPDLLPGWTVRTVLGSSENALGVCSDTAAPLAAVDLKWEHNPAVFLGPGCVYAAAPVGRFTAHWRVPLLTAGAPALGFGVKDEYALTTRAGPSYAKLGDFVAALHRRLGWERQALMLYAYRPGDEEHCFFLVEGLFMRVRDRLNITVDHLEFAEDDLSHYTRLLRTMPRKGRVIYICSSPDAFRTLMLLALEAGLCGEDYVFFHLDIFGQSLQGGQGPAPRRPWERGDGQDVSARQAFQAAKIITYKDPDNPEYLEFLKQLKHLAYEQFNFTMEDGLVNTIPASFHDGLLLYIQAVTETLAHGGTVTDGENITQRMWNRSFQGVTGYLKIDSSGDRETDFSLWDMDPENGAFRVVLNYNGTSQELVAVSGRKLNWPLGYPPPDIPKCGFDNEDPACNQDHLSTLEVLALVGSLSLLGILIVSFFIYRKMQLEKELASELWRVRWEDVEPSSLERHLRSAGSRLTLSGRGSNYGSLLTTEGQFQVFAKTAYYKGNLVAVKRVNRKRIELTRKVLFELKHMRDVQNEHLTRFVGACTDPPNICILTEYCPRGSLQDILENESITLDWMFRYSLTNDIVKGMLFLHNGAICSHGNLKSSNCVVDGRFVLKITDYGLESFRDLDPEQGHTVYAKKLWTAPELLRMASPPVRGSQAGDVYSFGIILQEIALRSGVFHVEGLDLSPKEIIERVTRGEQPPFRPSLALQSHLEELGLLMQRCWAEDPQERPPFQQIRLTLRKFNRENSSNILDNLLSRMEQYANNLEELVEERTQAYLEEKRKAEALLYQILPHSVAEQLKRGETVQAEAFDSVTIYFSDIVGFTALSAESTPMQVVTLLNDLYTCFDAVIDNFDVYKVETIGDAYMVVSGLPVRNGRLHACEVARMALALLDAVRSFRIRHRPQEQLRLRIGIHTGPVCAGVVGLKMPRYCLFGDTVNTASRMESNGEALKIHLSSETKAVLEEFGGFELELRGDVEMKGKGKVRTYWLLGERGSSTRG

COC(=O)CC=C[C@@H](C)[C@H](NC(=O)OCC(Cl)(Cl)Cl)c1ccccc1
inactive: Potency [1] | Potency [2] | Potency [3] | Potency [4] | Potency [5] | Potency [6]

CC(=O)C1=C(C)N(Cc2ccccc2)C(=O)NC1c1cccc(F)c1 (stereo not drawn)
inactive: Potency [1] | Potency [2] | Potency [3] | Potency [4] | Potency [5] | Potency [6]

COCCN1C=C2C(=O)C(C)(OC(=O)C3CCCC3)C(=O)C=C2C=C1c1ccsc1 (stereo not drawn)
inactive: Potency [1] | Potency [2] | Potency [3] | Potency [4] | Potency [5] | Potency [6]

COC(=O)CC=C[C@@H](C)[C@H](NC(=O)OCC(Cl)(Cl)Cl)c1cccc(OC)c1
inactive: Potency [1] | Potency [2] | Potency [3] | Potency [4] | Potency [5] | Potency [6]

COCC1=C(C(=O)OC)C(c2ccccc2)N(C(C)=O)C(=O)N1 (stereo not drawn)
inactive: Potency [1] | Potency [2] | Potency [3] | Potency [4] | Potency [5] | Potency [6]

COC(=O)C1=C[C@@H]([C@@H](C)[C@H](OC)c2ccccc2Br)[C@@H]2OCCC[C@H]12
inactive: Potency [1] | Potency [2] | Potency [3] | Potency [4] | Potency [5] | Potency [6]

CC#CCN1c2ccccc2[C@]23CCC(=O)N(Cc4cccc(C(F)(F)F)c4)C2=NC(C(=O)OC)=C(C(=O)OC)[C@H]13
inactive: Potency [1] | Potency [2] | Potency [3] | Potency [4] | Potency [5] | Potency [6]

COCCN1C(=O)N[C@@H](CCc2ccccc2)[C@H](C(=O)OC)[C@H]1C
inactive: Potency [1] | Potency [2] | Potency [3] | Potency [4] | Potency [5] | Potency [6]

CC[C@@H](c1ccccc1)n1c(=O)n2n(c1=O)[C@H]1[C@H](O)[C@@H]3O[C@H]3C(=NOCc3ccccc3)[C@H]1CC2
inactive: Potency [1] | Potency [2] | Potency [3] | Potency [4] | Potency [5] | Potency [6]

C=CC[C@@]1(C(=O)OC)C=C[C@@H](C)[C@H](c2ccccc2Br)N1C(=O)C(F)(F)F
inactive: Potency [1] | Potency [2] | Potency [3] | Potency [4] | Potency [5] | Potency [6]

CC(C)[C@@H](OCc1ccccc1)[C@H](C)C=NO[C@H](C)c1cn([C@@H]2COC[C@@H]2O)nn1
inactive: Potency [1] | Potency [2] | Potency [3] | Potency [4] | Potency [5] | Potency [6]

CCCCC1=CC2=C(c3ccco3)C(=O)C(C)(OC(=O)c3ccc(OC)cc3)C(=O)C2=CN1CC1CC1 (stereo not drawn)
inactive: Potency [1] | Potency [2] | Potency [3] | Potency [4] | Potency [5] | Potency [6]

COC(=O)c1nnc(N[C@@H](Cc2c[nH]c3ccccc23)C(=O)OC)nc1C(=O)OC
inactive: Potency [1] | Potency [2] | Potency [3] | Potency [4] | Potency [5] | Potency [6]

C[C@H]1Cc2c(-c3ccccc3)nc3c(c2CO1)CN(S(=O)(=O)c1ccc(Cl)c2nonc12)CC3
inactive: Potency [1] | Potency [2] | Potency [3] | Potency [4] | Potency [5] | Potency [6]

COC(=O)CCCC1=CC2=CC(=O)C(C)(OC(=O)c3cccs3)C(=O)C2=CN1CCN1CCOCC1 (stereo not drawn)
inactive: Potency [1] | Potency [2] | Potency [3] | Potency [4] | Potency [5] | Potency [6]

COC(=O)CC=C[C@@H](C)[C@@H](C=NOC[C@@H](O)COCc1ccco1)OC
inactive: Potency [1] | Potency [2] | Potency [3] | Potency [4] | Potency [5] | Potency [6]

C[C@@H]1C(c2ccccc2)=Cc2[nH]c(=O)[nH]c2C[C@@H]1C(=O)N1CCCC1
inactive: Potency [1] | Potency [2] | Potency [3] | Potency [4] | Potency [5] | Potency [6]

COC(=O)N[C@@H](c1ccc(Br)cc1)C(C(=O)OC)C(=O)OC
inactive: Potency [1] | Potency [2] | Potency [3] | Potency [4] | Potency [5] | Potency [6]

COC(=O)c1c(C(=O)OC)c2c3ccccc3cc(-c3ccccc3)n2c1C(=O)OC
inactive: Potency [1] | Potency [2] | Potency [3] | Potency [4] | Potency [5] | Potency [6]

CC1(OC(=O)C2CCCC2)C(=O)C=C2C=C(c3ccsc3)OC=C2C1=O (stereo not drawn)
inactive: Potency [1] | Potency [2] | Potency [3] | Potency [4] | Potency [5] | Potency [6]

COc1cc(OC)c2c(c1)OC1Cc3cc(OC)c(OC)cc3C2O1 (stereo not drawn)
inactive: activity, negative = inhibition [1] -3.4% [at 1.12 µM] | Potency [2] | Potency [3] | Potency [4] | Potency [5] | Potency [6]

C=CCN1c2ccccc2[C@]23CCC(=O)N(CCOC)C2=NC(C(=O)OC)=C(C(=O)OC)[C@H]13
inactive: Potency [1] | Potency [2] | Potency [3] | Potency [4] | Potency [5] | Potency [6]

O=C1[C@@H]2[C@H]3[C@H](O)[C@H](O)CC(=NOC[C@@H](O)COCc4ccco4)[C@@H]3CC[C@H]2C(=O)N1C1CCCCC1
inactive: Potency [1] | Potency [2] | Potency [3] | Potency [4] | Potency [5] | Potency [6]

COC(=O)C1=C(C(=O)OC)[C@@H]2N(C)c3ccccc3[C@@]23C[C@@H](CO)N(C(=O)c2ccc(Br)cc2)C3=N1
inactive: Potency [1] | Potency [2] | Potency [3] | Potency [4] | Potency [5] | Potency [6]

COC(=O)CC1c2ccccc2C(Cc2ccc(OC)cc2)=C(C)N1C(=O)OC (stereo not drawn)
inactive: Potency [1] | Potency [2] | Potency [3] | Potency [4] | Potency [5] | Potency [6]

CC1(OC(=O)c2cccs2)C(=O)C=C2C=C(c3ccsc3)OC=C2C1=O (stereo not drawn)
inactive: Potency [1] | Potency [2] | Potency [3] | Potency [4] | Potency [5] | Potency [6]

Cc1ccc([S+](=O)([O-])N(c2ccccc2)[S+](=O)([O-])C(F)(F)F)cc1
inactive: Potency [1] | Potency [2] | Potency [3] | Potency [4] | Potency [5] | Potency [6]

O=C(C=Cc1ccc2c(c1)OCO2)c1ccc(F)cc1
inactive: Potency [1] | Potency [2] | Potency [3] | Potency [4] | Potency [5] | Potency [6]

COc1ccc(OC)c(-c2ccccc2C=NNS(=O)(=O)c2ccc(C)cc2)c1
inactive: Potency [1] | Potency [2] | Potency [3] | Potency [4] | Potency [5] | Potency [6]

COc1cccc([C@H]2Oc3ccc(OC)cc3C(=NO[C@@H](C)c3cn([C@H](CO)Cc4ccccc4)nn3)[C@H]2O)c1
inactive: Potency [1] | Potency [2] | Potency [3] | Potency [4] | Potency [5] | Potency [6]

CC=COC(=O)N[C@@H](c1ccccc1)[C@]1(C(=O)OC)CCCC1=O
inactive: Potency [1] | Potency [2] | Potency [3] | Potency [4] | Potency [5] | Potency [6]

COC(=O)C1=C(C(=O)OC)[C@@H]2N(C)c3ccccc3[C@@]23CCC(=O)N(Cc2ccco2)C3=N1
inactive: Potency [1] | Potency [2] | Potency [3] | Potency [4] | Potency [5] | Potency [6]

COC(=O)CC1c2ccccc2C=C(C2CC2)N1C(=O)OC (stereo not drawn)
inactive: Potency [1] | Potency [2] | Potency [3] | Potency [4] | Potency [5] | Potency [6]

CCN1C(=O)NC(c2cccc(C(F)(F)F)c2)C(C(C)=O)=C1C (stereo not drawn)
inactive: Potency [1] | Potency [2] | Potency [3] | Potency [4] | Potency [5] | Potency [6]

CCN1C(=O)NC(c2cccc(F)c2)C(C(=O)OC)=C1C (stereo not drawn)
inactive: Potency [1] | Potency [2] | Potency [3] | Potency [4] | Potency [5] | Potency [6]

COC(=O)CC=C[C@@H](C)[C@H](OC)c1c(Br)ccc2c1OCO2
inactive: Potency [1] | Potency [2] | Potency [3] | Potency [4] | Potency [5] | Potency [6]

COc1ccc(-c2nc3c(c4c2C[C@H](c2ccccc2)OC4)CN(S(=O)(=O)c2ccc(Cl)c4nonc24)CC3)c(C)c1
inactive: Potency [1] | Potency [2] | Potency [3] | Potency [4] | Potency [5] | Potency [6]

C=C(C)CCN1C(=O)NC(c2ccccc2)C(C(C)=O)=C1C (stereo not drawn)
inactive: Potency [1] | Potency [2] | Potency [3] | Potency [4] | Potency [5] | Potency [6]

CCCCCCC#C[C@@H]1C=C[C@H](OC(=O)OCC)[C@@H](COC(=O)OCC)O1
inactive: Potency [1] | Potency [2] | Potency [3] | Potency [4] | Potency [5] | Potency [6]

COc1ccc(C2=CC3=C(Br)C(=O)C(C)(O)C(=O)C3=CO2)cc1 (stereo not drawn)
inactive: Potency [1] | Potency [2] | Potency [3] | Potency [4] | Potency [5] | Potency [6]

COC(=O)N1C2CC3(C)CC(=O)CC1(C)C3c1ccccc12 (stereo not drawn)
inactive: Potency [1] | Potency [2] | Potency [3] | Potency [4] | Potency [5] | Potency [6]

O=C1CCCC=C1C(O)CCOCc1ccccc1 (stereo not drawn)
inactive: Potency [1] | Potency [2] | Potency [3] | Potency [4] | Potency [5] | Potency [6]

CCOC(=O)CN1C(=O)NC(c2cccc(F)c2)C(C(C)=O)=C1C (stereo not drawn)
inactive: Potency [1] | Potency [2] | Potency [3] | Potency [4] | Potency [5] | Potency [6]

CCOC(=O)NN=C1C[C@@H](O)[C@@H](O)[C@@H]2[C@H]3C(=O)N(Cc4ccc5c(c4)OCO5)C(=O)[C@@H]3CC[C@@H]12
inactive: Potency [1] | Potency [2] | Potency [3] | Potency [4] | Potency [5] | Potency [6]

COC(=O)C1=C(C)N(CC2CC2)C(=O)NC1c1ccccc1 (stereo not drawn)
inactive: Potency [1] | Potency [2] | Potency [3] | Potency [4] | Potency [5] | Potency [6]

COCCN1C(=O)NC(c2cccc(C(F)(F)F)c2)C(C(C)=O)=C1C (stereo not drawn)
inactive: Potency [1] | Potency [2] | Potency [3] | Potency [4] | Potency [5] | Potency [6]

COc1ccc2ccccc2c1-c1c(OC)ccc2ccccc12
inactive: Potency [1] | Potency [2] | Potency [3] | Potency [4] | Potency [5] | Potency [6]

C#CCN1C(=O)[C@]2(OCCC=C[C@@H]2C)c2cc(OC)ccc21
inactive: Potency [1] | Potency [2] | Potency [3] | Potency [4] | Potency [5] | Potency [6]

COC(=O)CCCC1=CC2=CC(=O)C(C)(OC(=O)c3cccs3)C(=O)C2=CN1C1CC1 (stereo not drawn)
inactive: Potency [1] | Potency [2] | Potency [3] | Potency [4] | Potency [5] | Potency [6]

O=C1CCC=C1C(O)c1ccccc1 (stereo not drawn)
inactive: Potency [1] | Potency [2] | Potency [3] | Potency [4] | Potency [5] | Potency [6]

CC(C)OC(=O)[C@H]1O[C@H](CCCCOCc2ccccc2)[C@@H](C)[C@H]2O[C@H]21
inactive: Potency [1] | Potency [2] | Potency [3] | Potency [4] | Potency [5] | Potency [6]

C=CCCN1C(=O)NC(c2ccccc2)C(C(C)=O)=C1C (stereo not drawn)
inactive: Potency [1] | Potency [2] | Potency [3] | Potency [4] | Potency [5] | Potency [6]

COC(=O)C=C[C@H]1c2ccccc2[C@@H](OC)[C@@H]1C
inactive: Potency [1] | Potency [2] | Potency [3] | Potency [4] | Potency [5] | Potency [6]
